Experimental data taken from PubChem BioAssay (NCI).
Compounds without any hit were thinned out: in the full panel of roughly 83,000, 20% have a hit.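 Results are percent growth after 48 hours of single-concentration exposure. 100 means growth as in untreated cells, lower positive values show inhibition; negative values down to -100 show cell death.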 A number with no mark means an inactive call. Calls of active or inactive are those of the source. How the source made its calls: active means growth percent below 10; inactive means the rest.

system: SNB-75 CNS; experiment: NCI-60 one-dose screen, 48 h (100 = growth as untreated, 0 = no growth, -100 = all killed); details: 10 µM unless noted

Structure (SMILES)	growth
COc1ccc(C/C(=C(\C)c2ccc(OCCN3CCCC3)cc2)c2ccc(OCCN3CCCC3)cc2)cc1	83.2%
CCOC(=O)Oc1c(OC)cc(C(=O)c2ccc(OC)c(O)c2OC)cc1OC	34.1%
CCCCOc1ccc(/C(C)=N/Nc2cc(C)nc3ccc(Br)cc23)cc1	103%
O=[N+]([O-])c1cc(Br)c2cccc3c2c1CC3	100%
CC(Oc1ccc(C(=O)O)cc1C(F)(F)F)c1ccc(Oc2ccccc2)cn1 (stereo not drawn)	90.1%
CCN1CCN(CCNc2nccc(-c3c(-c4cccc(OC)c4)nc4occn34)n2)S1(=O)=O	112%
Cn1c2ccccc2c2c3c(c4c5ccccc5n(C)c4c21)C(=O)OC3	68.1%
COc1cc2c(cc1OC)C(=O)/C(=C/c1cc(C)c(O)c(C)c1)S2	24%
O=C(/C=C/c1ccc(F)cc1)c1ccc(NC(=O)N2CCN(c3cc4c(cc3F)c(=O)c(C(=O)O)cn4C3CC3)CC2)cc1	90.7%
O=C1c2ccc3c4c(ccc(c24)C(=O)N1CCCNCc1ccccc1Cl)C(=O)N(CCCNCc1ccccc1Cl)C3=O	-97.9% (active)
Cc1cccc(NC(=O)Nc2ccc(-n3cnc4cc(-c5ccc(O)cc5)ccc43)cc2)c1	69.2%
c1ccc(-c2cn3c(ccc4ccccc43)n2)cc1	51.9%
COc1cc2oc(-c3cccc(C(=O)Nc4ccccc4)c3)cc(=O)c2c(O)c1OC	21.8%
Cc1ccc(/C=N/NC(=O)CSc2nc3ccccc3c(=O)n2Cc2ccc(S(N)(=O)=O)cc2)cc1	71%
C#CCNC(=O)c1cccc2c1cc(C)n2-c1nc2c(c(NCc3ccccc3)n1)CCCC2	5.33% (active)
COc1ccccc1NC(=O)C1CC(c2ccc(F)cc2)=NO1 (stereo not drawn)	87.9%
O=C1Nc2cc(-c3ccc(NC(=O)c4ccccc4)cc3)ccc2/C1=C/c1ccc[nH]1	99%
C=CC(=O)N[C@@H](/C=C/C(=O)OCC)Cc1ccc(-c2cc(Cl)cc(Cl)c2)cc1	40.3%
Cc1ccc(NC(=O)c2cc(-c3nc4ccccc4s3)c(=O)n(NS(=O)(=O)c3ccc(Cl)cc3)c2N)cc1	77.5%

Structure (SMILES)	growth
O=C1Nc2cc(-c3ccc(NC(=O)C4CC4)cc3)ccc2/C1=C/c1ccc[nH]1	94.5%
O=S(=O)(NCCNc1nccc(-c2c(-c3cccc(F)c3)nc3sccn23)n1)c1ccccc1	71.5%
O=C(NCCNc1nccc(-c2c(-c3cccc(F)c3)nc3sccn23)n1)c1ccc(Cl)cc1	63.5%
COc1cc2oc(-c3cccc(C(=O)Nc4ccc(Cl)cc4)c3)cc(=O)c2c(O)c1OC	24.4%
O=C1OC(Cc2ccccc2)C1c1ccccc1 (stereo not drawn)	92.1%
CC(=O)Nc1ccc(-n2cnc3cc(-c4ccc(OCCN5CCCCC5)cc4)ccc32)cc1	88.2%
O=C(N/N=C/c1ccc(Oc2ccccc2)cc1)c1cnn2c1NC(c1ccccc1)C2 (stereo not drawn)	76.8%
CCN(CC)CC[n+]1cc2cc(OC)c(OC)cc2c2ccc3cc4c(cc3c21)OCO4	3.63% (active)
O=Cc1cc2ccccc2nc1Oc1ccc(C(F)(F)F)cc1	83.2%
Cc1cc2nc3c4cc(C=O)ccc4n(CCN(C)C)c3nc2cc1C	28.2%
N#Cc1cccc(-c2ccc3c(c2)NC(=O)/C3=C\c2ccc[nH]2)c1	58.2%
CCc1c(Cl)nc(N)nc1Nc1ccc(C)c(C)c1	93.5%
COc1cc(NC(C)CCCNC(=O)CCC(=O)NCCCNCCCCCCCCCCNCCCNC(=O)CCC(=O)NCCCC(C)Nc2cc(OC)cc3cccnc23)c2ncccc2c1 (stereo not drawn)	59.1% [8 µM]
Cc1ccccc1NS(=O)(=O)c1cccc(C(=O)Nc2ccc(Br)cc2)c1	53.7% [25 µM]
COc1cc(/C=C\C(=O)O)ccc1OCc1ccccc1	103%
CCCCCCCCOc1ccc(/C=N/Nc2cc(C)nc3ccc(Br)cc23)cc1	20%
S=c1cc(S)c2cc(Br)ccc2[nH]1	105%
CCOC(=O)CSc1nc2ccccc2c(=O)n1Cc1ccc(S(N)(=O)=O)cc1	85.8%
C=C1C(=O)O[C@H]2[C@H]1CC/C(COC(=O)NCc1c[nH]c3ccc(Cl)cc13)=C\CC[C@@]1(C)O[C@@H]21	-6.74% (active)
